Inconclusive results are not listed. The source made the active and inactive calls. The call rests on the fitted dose curve; in most records, active means well fitted curve in the direction sought with a large enough effect; inconclusive means small, poorly fitted or top-dose-only effect, or another doubt; inactive means no such curve, though single readings can be large; an effect the other way counts as inactive or inconclusive.
molecular target: Tumor susceptibility gene 101 protein (Homo sapiens) (UniProt Q99816); assay: qHTS Assay for Iinhibitors of HIV-1 Budding by Blocking the Interaction of PTAP/TSG101: Hit Validation (AID 651600); conditions: PTAP peptide/TSG101 UEV interaction, biochemical assay; series mostly up to 57.5 µM; activity change, negative = inhibition: at the top concentration; further: nearly all actives have a fitted effect of over 70% in size
Sequence (Q99816 whole entry, looked up, the tested form may be a part): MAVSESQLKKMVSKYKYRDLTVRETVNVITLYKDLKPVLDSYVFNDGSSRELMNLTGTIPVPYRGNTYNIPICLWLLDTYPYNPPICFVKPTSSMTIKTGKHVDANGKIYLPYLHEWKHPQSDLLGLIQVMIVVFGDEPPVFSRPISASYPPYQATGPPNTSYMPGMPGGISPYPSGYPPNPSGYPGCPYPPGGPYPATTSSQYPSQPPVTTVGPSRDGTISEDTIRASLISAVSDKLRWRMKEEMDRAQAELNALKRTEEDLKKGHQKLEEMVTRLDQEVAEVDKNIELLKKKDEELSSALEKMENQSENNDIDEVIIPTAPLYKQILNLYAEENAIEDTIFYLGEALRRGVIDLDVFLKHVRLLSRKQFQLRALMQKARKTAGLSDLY
Summary of the method: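 Compounds are added to the Tsg101 binding domain (10 uM final) in pH 7.5 HEPES buffer. FITC-PTAP peptide follows at 50 nM final. After 20 min at r.t., polarized FITC emission is measured.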
On the % scale 0 is the no-effect control and ±100 the full control effect; potency means the concentration at half of the fitted maximal effect.

SMILES	activity change, negative = inhibition	Potency
CCCCN(C)C1=CC2=CC(=C(C#N)C#N)CCC2CC1 (stereo not drawn)	74.8% (inactive)	–
CCN(CC)C1=CC2=CC(=C(C#N)C#N)CCC2CC1 (stereo not drawn)	68.4% (inactive)	–
CC(=O)N1CCc2nc3sc(C(=O)c4ccc(F)cc4)c(N)c3c(C(F)(F)F)c2C1	-1.82% (inactive)	–
Cc1cc2nc3c(=O)n(Cc4ccccc4)c(=O)[nH]c3nc2cc1N	–	3.66 µM (active)
CC(=O)OCCn1c2nc(=O)[nH]c(=O)c-2nc2cc(C)c(C)cc21	–	0.919 µM (active)

molecular target: Rap guanine nucleotide exchange factor 4 (Homo sapiens) (UniProt Q8WZA2); assay: Confirmatory qHTS for agonist of cAMP-regulated guanine nucleotide exchange factor 4 (EPAC2) (AID 1645884); conditions: EPAC2 GEF activity, Rap1B-BODIPY-GDP fluorescence; series mostly up to 154 µM; activation: at the top concentration;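 further: nucleotide exchange releases bodipy-GDP from Rap1 and this lowers its fluorescence; nearly all actives have a fitted effect of over 65% in size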
Sequence (Q8WZA2 whole entry, looked up): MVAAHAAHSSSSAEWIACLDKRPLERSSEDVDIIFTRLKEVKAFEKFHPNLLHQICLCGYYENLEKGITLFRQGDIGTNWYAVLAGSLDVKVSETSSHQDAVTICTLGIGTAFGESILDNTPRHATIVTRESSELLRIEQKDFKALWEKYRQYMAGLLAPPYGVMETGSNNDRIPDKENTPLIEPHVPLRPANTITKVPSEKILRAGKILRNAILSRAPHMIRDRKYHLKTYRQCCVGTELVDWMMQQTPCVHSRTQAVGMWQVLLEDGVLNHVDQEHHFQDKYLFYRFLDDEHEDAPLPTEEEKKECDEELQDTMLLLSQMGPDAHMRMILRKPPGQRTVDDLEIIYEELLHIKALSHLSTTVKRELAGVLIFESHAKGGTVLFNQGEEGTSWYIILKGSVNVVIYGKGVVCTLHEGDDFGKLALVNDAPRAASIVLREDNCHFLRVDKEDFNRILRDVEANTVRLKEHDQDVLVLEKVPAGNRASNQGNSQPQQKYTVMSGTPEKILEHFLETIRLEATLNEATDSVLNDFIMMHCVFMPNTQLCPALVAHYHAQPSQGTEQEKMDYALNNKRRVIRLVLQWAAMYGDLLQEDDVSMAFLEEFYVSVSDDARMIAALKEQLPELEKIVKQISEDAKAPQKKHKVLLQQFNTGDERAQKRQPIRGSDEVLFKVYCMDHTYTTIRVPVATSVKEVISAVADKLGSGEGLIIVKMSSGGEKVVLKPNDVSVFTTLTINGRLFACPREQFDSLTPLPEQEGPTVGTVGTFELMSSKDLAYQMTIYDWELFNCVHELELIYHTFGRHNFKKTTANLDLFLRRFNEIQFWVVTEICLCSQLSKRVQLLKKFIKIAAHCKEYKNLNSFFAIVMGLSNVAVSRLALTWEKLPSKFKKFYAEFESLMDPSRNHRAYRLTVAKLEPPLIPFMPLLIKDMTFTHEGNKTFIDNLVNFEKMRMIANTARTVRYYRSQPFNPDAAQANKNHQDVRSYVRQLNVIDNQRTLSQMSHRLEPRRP

SMILES	Potency	activation
CCN(CC)CCCC(C)n1c2nc(=O)[nH]c(=O)c-2nc2cc(Cl)ccc21 (stereo not drawn)	100 µM (active)	–
CCCCN(C)C1=CC2=CC(=C(C#N)C#N)CCC2CC1 (stereo not drawn)	126 µM (active)	–
COc1cc2cc(Oc3ccc4ccc(=O)oc4c3)c(=O)oc2cc1O	–	1.41% [at 17.1 µM, percent relative to cAMP agonist control] (inactive)
Cc1cccc(C)c1NC(=O)CN1C(=O)S/C(=C\c2cccn2-c2cccc(C(=O)O)c2)C1=O	100 µM (active)	–
O=C(O)CC/C(=C\c1ccc(N2CCCC2)c([N+](=O)[O-])c1)c1nc2ccccc2s1	–	-19.4% (inactive)
CN(C)/C=C1\C=C2C(=O)c3ccccc3N2C1=O	5.01 µM (active)	–
CCN(CC)C1=CC2=CC(=C(C#N)C#N)CCC2CC1 (stereo not drawn)	112 µM (active)	–
CC(=O)N1CCc2nc3sc(C(=O)c4ccc(F)cc4)c(N)c3c(C(F)(F)F)c2C1	–	1.58% [at 83.8 µM, percent relative to cAMP agonist control] (inactive)
CCOC(=O)[C@H]1[C@H]2COc3ccc(C)cc3[C@@H]2N2C(=O)c3ccc(C)cc3NC(=O)[C@@]12C	112 µM (active)	–
Cc1cc2nc3c(=O)n(Cc4ccccc4)c(=O)[nH]c3nc2cc1N	–	16.2% [at 17.1 µM, percent relative to cAMP agonist control] (inactive)
CN(C)c1ccc(/C=C(/C(=O)c2ccc(Cl)cc2Cl)n2cncn2)cc1	112 µM (active)	–
O=C(O)c1ccc(Nc2nc(-c3cc4ccccc4oc3=O)cs2)cc1O	–	8.3% (inactive)
CC(=O)OCCn1c2nc(=O)[nH]c(=O)c-2nc2cc(C)c(C)cc21	100 µM (active)	–
N=C1/C(=C\c2ccc(-c3cccc(C(=O)O)c3)o2)C(=O)N=C2SC=C(c3ccccc3)N12	100 µM (active)	–
COc1cc(/C=C2\SC(=Nc3ccccc3)N(CCc3c[nH]c4ccccc34)C2=O)ccc1OC(C)C(=O)O (stereo not drawn)	–	3.49% (inactive)
N#Cc1ccc(CSc2nc(N)cc(N)n2)cc1	112 µM (active)	–
CC1(Cc2cc(Cl)ccc2C(F)(F)F)C(=O)Nc2c(Cl)cccc21 (stereo not drawn)	–	13.3% (inactive)
CCOC(=O)c1ccc(/C=C2/C=C(c3ccccc3)N(c3ccc(Cl)c(C(=O)O)c3)C2=O)cc1	100 µM (active)	–
Cc1cc(Br)cn2c(Cc3ccsc3)c(-c3ccco3)nc12	–	5.83% [at 17.1 µM, percent relative to cAMP agonist control] (inactive)
Cc1cc(C(=O)CCC(=O)N2CCN(S(=O)(=O)c3ccccc3)CC2)c(C)s1	112 µM (active)	–
CCOc1ccccc1CN(CCc1ccc2c(c1)OCO2)Cc1ccccn1	–	11.2% [at 17.1 µM, percent relative to cAMP agonist control] (inactive)

molecular target: Rap guanine nucleotide exchange factor 4 (Homo sapiens) (UniProt Q8WZA2); assay: Confirmatory qHTS for antagonist of cAMP-regulated guanine nucleotide exchange factor 4 (EPAC2) (AID 1645885); conditions: EPAC2 Rap1B-BODIPY-GDP exchange fluorescence, biochemical; series mostly up to 12.7 µM; activity change, negative = inhibition: at the top concentration; outcome: at the top concentration; further: nearly all actives have a fitted effect of over 25% in size

SMILES	activity change, negative = inhibition	Potency	outcome
COc1cc2cc(Oc3ccc4ccc(=O)oc4c3)c(=O)oc2cc1O	-8.45% (inactive)	–	–
Oc1ccc(Cl)cc1CNc1cccc2cccnc12	28.3% [at 114 µM] (inactive)	–	–
COc1ccc2sc(N(Cc3cccnc3)C(=O)c3ccco3)nc2c1	22.9% (inactive)	–	–
O=C(O)CC/C(=C\c1ccc(N2CCCC2)c([N+](=O)[O-])c1)c1nc2ccccc2s1	68.8% [at 114 µM] (inactive)	–	–
O=c1oc2c(O)cccc2cc1-c1nc2ccccc2[nH]1	28% (inactive)	–	–
COc1ccccc1Oc1nc(-c2cccnc2)nc2ccccc12	–	67.5 µM (active)	–
O=S(=O)(c1ccc2[nH]c3c(c2c1)CCCC3)N1CCCCC1	–	–	inactive
COc1cccc(Cn2c(=O)c3ccccc3n3nc(C)cc23)c1	29% [at 114 µM] (inactive)	–	–
CC(NC1=CC(=O)c2cccnc2C1=O)C(O)c1ccccc1 (stereo not drawn)	-11.2% [at 114 µM] (inactive)	–	–
CC(=O)N1CCc2nc3sc(C(=O)c4ccc(F)cc4)c(N)c3c(C(F)(F)F)c2C1	9.42% (inactive)	–	–
CC1CCN(c2ccc3c(c2)S(=O)(=O)c2cccc(C(=O)NC[C@@H]4CCCO4)c2C3=O)CC1	-24% [at 114 µM] (inactive)	–	–
Cc1cc2nc3c(=O)n(Cc4ccccc4)c(=O)[nH]c3nc2cc1N	-17.1% (inactive)	–	–
COCCn1c(-c2ccc(OC)cc2)c(-c2ccc(OC)cc2)oc1=O	56.6% [at 114 µM] (inactive)	–	–
OCc1ccc(-c2ccccc2)c(-c2ccccc2)c1	–	–	inactive; activator; fitted 37.933 uM
O=S(=O)(c1ccccc1)c1nc(Nc2cccc(O)c2)sc1Cl	94.3% [at 114 µM] (inactive)	–	–
Oc1ccc(Br)cc1CNc1cccc2cccnc12	–	33.8 µM (active)	–
CC1CCCN(C(=O)c2ccc(-c3ccccc3Cl)o2)C1 (stereo not drawn)	14% [at 114 µM] (inactive)	–	–
O=C(O)c1ccc(Nc2nc(-c3cc4ccccc4oc3=O)cs2)cc1O	17.5% [at 114 µM] (inactive)	–	–
O=C(c1cc(Cl)ccc1Cl)N1CCc2ccccc21	–	33.8 µM (active)	–
COc1cc(/C=C2\SC(=Nc3ccccc3)N(CCc3c[nH]c4ccccc34)C2=O)ccc1OC(C)C(=O)O (stereo not drawn)	-19.2% [at 114 µM] (inactive)	–	–
Nc1ccc(CSc2ccc(Cl)cc2)c(Cl)c1	–	21.3 µM (active)	–
COc1ccc(O)c(C(c2c(C)[nH][nH]c2=O)c2c(C)[nH][nH]c2=O)c1	–	75.7 µM (active)	–
CC1(Cc2cc(Cl)ccc2C(F)(F)F)C(=O)Nc2c(Cl)cccc21 (stereo not drawn)	–	30.1 µM (active)	–
O/N=C(/c1ccc(F)cc1)C1CC1c1c(F)cccc1Cl (stereo not drawn)	-66.3% [at 114 µM] (inactive)	–	–
Cn1cc(-c2cnc3c(NC=O)cc(-c4cccc(C(F)(F)F)c4)cn23)cn1	36.9% [at 114 µM] (inactive)	–	–
Cc1cc(Br)cn2c(Cc3ccsc3)c(-c3ccco3)nc12	-3.41% (inactive)	–	–
COC(=O)c1ccc(COc2ccc(/C=C(\C#N)c3nc4ccccc4[nH]3)cc2OC)o1	47.3% [at 114 µM] (inactive)	–	–

Reference: PubChem BioAssay (NCATS)
